Compounds without any hit were thinned out: in the full panel of roughly 79,000, 15% have a hit. Unmarked numbers belong to inactive results. Activity calls are given as the source filed them. Rule as the data show it: active = growth inhibition above about 70%; inactive = the rest.

A short description of one experiment: NCI Yeast Anticancer Drug Screen. Data for the rad50 strain (AID 155).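 Also: 0% = growth of vehicle-only cultures of the same strain.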 Conditions: S. cerevisiae rad50 strain growth inhibition; at 50.0 µM; stronger effect = higher value. In short, it runs like this:
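Compounds were tested on a yeast strain with an engineered DNA damage repair alteration; the reported value is growth inhibition normalised to vehicle treatment.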
On to `CCCCN(CCC(=O)O)c1ccc(/C=C\c2ccnc3ccccc23)cc1`, for which the growth inhibition is 94.2% (active).
Turning to `CC1CC(N)=NC1C(=O)NCCC#N` (stereo not drawn), the growth inhibition is 10.9%.
As for `O=C(CC1(O)CCCCC1)OC1CCCC1`, the growth inhibition was 58.3%.
The same measure, in the same setting: then `CN(C)c1nc(-c2ccccc2)cc(-c2ccc(O)cc2)n1`, with 36.8%; and `Oc1cc(C(c2ccccc2)c2ccccc2)c2ccccc2c1O`, with 97.6% (active); and `C(=P(c1ccccc1)(c1ccccc1)c1ccccc1)[P+](c1ccccc1)(c1ccccc1)c1ccccc1`, with 99.3% (active).
Same read-out and setting: then `COC(=O)c1ccc(CCc2cc(O)ccc2O)cc1`, with 98.8% (active); and `CCCCCCCCCCN`, with 65.8%.
Consider `CC[N-]c1nncs1.CC[N-]c1nncs1.CC[N-]c1nncs1.CC[N-]c1nncs1.[Cl][Rh][Cl]`, for which the growth inhibition is 97.7% (active).
The same measure, in the same setting: then `CC(C)C1=CC23CCC4C(C)(C(=O)O)CCCC4(C)C2CC1CC3C#N` (stereo not drawn), with 98% (active); and `COc1ccc(/C(Cl)=C(\C=O)c2ccc(Cl)cc2)cc1`, with -4.05%.
Same read-out and setting: then `CCOC(=O)Cc1csc(/N=C\c2c(O)c3ccccc3oc2=O)n1`, with -4.35%.
Still for that read-out and setting: then `Cc1cccc(/C=N/NC(=S)Nc2ccccc2)n1`, with 89.2% (active).
For `Nc1nn2c(C(Br)Br)cc(C(Br)Br)nc2c1[N+](=O)[O-]`, the growth inhibition is 99.5% (active).
Same read-out and setting: then `c1ccc2nc3ccccc3nc2c1`, with 77.5% (active); and `O=c1ccc2nc3ccccc3ccc-2c1`, with 23%; and `C=CCOCC(C)OC(=O)C(C)C` (stereo not drawn), with 55.7%.
On the same count and under the same terms, then `CCCCCCOC(=O)CCC(=O)OCCCCCC`, with -2.7%; and `CC(=O)C(C(C)=O)C1C=CC=CC=C1`, with 97% (active).
As to `CCCOC(=O)CCCC(=O)N(CC)CC`, the growth inhibition is 10.7%.
On the same count and under the same terms, then `CCOC(=O)C(=O)CC1=Nc2ccccc2SC(c2cccc(C)c2)C1` (stereo not drawn), with 91.9% (active); and `COc1cc2c(c(-c3cn(C)c4ccccc34)c1OC)OCO2`, with 36.2%.
The same measure, in the same setting: then `COC(=O)c1c(C)cccc1C1CN=NC12Cc1ccc(C)c(C)c1C2=O` (stereo not drawn), with 61%; and `CCCCCCCCCCC(=O)CC(=O)c1c(O)cccc1O`, with 1.9%.
Same read-out and setting: then `CCCCCCNC(=S)N/N=C(\C)c1ccccn1`, with 76.3% (active); and `Oc1ccc(N=Nc2ccc(Cl)cc2)cc1O`, with 98.4% (active); and `CCO/C=C1\N=C(C(O)(c2ccc(Cl)cc2)c2ccc(Cl)cc2)OC1=O`, with 48.7%.
With `Clc1ccc(CN2COc3c(ccc4cccnc34)C2)cc1`, the growth inhibition was 97.1% (active).
Regarding `Cc1nc(C(N)=S)sc1/C(CC(=O)C(=O)Nc1cccc2ccc(O)cc12)=N\NC(=O)c1ccncc1`, the growth inhibition was 21.8%.
The same measure, in the same setting: then `Nc1ncc(C(=O)c2ccccc2)cc1[N+](=O)[O-]`, with -5.7%.
The same measure, in the same setting: then `O=C1C2C3C=CC(C3)C2C(=O)C2C3C=CC(C3)C12` (stereo not drawn), with 98.6% (active); and `CCCCOC(=O)c1cnc[nH]c1=O`, with 0.5%.
On the same count and under the same terms, then `N#CC(c1ccc(Cl)cc1)c1ccc([N+](=O)[O-])cc1` (stereo not drawn), with 40.9%.
Regarding `CN(C)C(N)=NC#N`, the growth inhibition is 73.2% (active).
On the same count and under the same terms, then `CCCCc1c(O)c(N=NC(=O)C[n+]2ccccc2)c2ccccc2c1O`, with 8.55%; and `CCOC(=O)C(=O)Nc1nc2c(s1)C(=O)c1ccccc1C2=O`, with 98.5% (active); and `COc1ccc(C(=O)Nc2ccccc2[N+](=O)[O-])cc1`, with -1.15%.
The same measure, in the same setting: then `COc1ccccc1NC(=O)/C(=C/n1c(=S)sc2ccccc21)C(C)=O`, with 38.3%; and `Cc1ccc(C)c(C(=O)/C=C/C(=O)O)c1`, with 52.5%.

The next experiment in a line: NCI Yeast Anticancer Drug Screen. Data for the mec2-1 strain (AID 157). The conditions noted are these: S. cerevisiae mec2-1 strain, at 5.0 µM (retest, dose inferred, filed as 0.5), stronger effect = higher value. In short, it runs like this: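 Mutant yeast (mec2-1) grown with compound; growth inhibition relative to vehicle control reported.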
`CCCCN(CCC(=O)O)c1ccc(/C=C\c2ccnc3ccccc23)cc1`: the growth inhibition is 6%.
As to `CC1CC(N)=NC1C(=O)NCCC#N` (stereo not drawn), the growth inhibition is 27%.
Still for that read-out and setting: then `O=C(CC1(O)CCCCC1)OC1CCCC1`, with -1%; and `CN(C)c1nc(-c2ccccc2)cc(-c2ccc(O)cc2)n1`, with -10%; and `Oc1cc(C(c2ccccc2)c2ccccc2)c2ccccc2c1O`, with 26%.
Still for that read-out and setting: then `C(=P(c1ccccc1)(c1ccccc1)c1ccccc1)[P+](c1ccccc1)(c1ccccc1)c1ccccc1`, with 99% (active).
Still for that read-out and setting: then `COC(=O)c1ccc(CCc2cc(O)ccc2O)cc1`, with 74% (active); and `CCCCCCCCCCN`, with -1%.
Take `CC[N-]c1nncs1.CC[N-]c1nncs1.CC[N-]c1nncs1.CC[N-]c1nncs1.[Cl][Rh][Cl]`: the growth inhibition was 43%.
Same read-out and setting: then `CC(C)C1=CC23CCC4C(C)(C(=O)O)CCCC4(C)C2CC1CC3C#N` (stereo not drawn), with 18%; and `COc1ccc(/C(Cl)=C(\C=O)c2ccc(Cl)cc2)cc1`, with -10%; and `CCOC(=O)Cc1csc(/N=C\c2c(O)c3ccccc3oc2=O)n1`, with 16%.
Still for that read-out and setting: then `Cc1cccc(/C=N/NC(=S)Nc2ccccc2)n1`, with -49%; and `Nc1nn2c(C(Br)Br)cc(C(Br)Br)nc2c1[N+](=O)[O-]`, with 100% (active); and `c1ccc2nc3ccccc3nc2c1`, with -3%.
Same read-out and setting: then `O=c1ccc2nc3ccccc3ccc-2c1`, with -53%.
For `C=CCOCC(C)OC(=O)C(C)C` (stereo not drawn), the growth inhibition was -46%.
Same read-out and setting: then `CCCCCCOC(=O)CCC(=O)OCCCCCC`, with -3%.
Consider `CC(=O)C(C(C)=O)C1C=CC=CC=C1`, for which the growth inhibition is -42%.
On the same count and under the same terms, then `CCCOC(=O)CCCC(=O)N(CC)CC`, with 0%; and `CCOC(=O)C(=O)CC1=Nc2ccccc2SC(c2cccc(C)c2)C1` (stereo not drawn), with -1%.
The same measure, in the same setting: then `COc1cc2c(c(-c3cn(C)c4ccccc34)c1OC)OCO2`, with 0%; and `COC(=O)c1c(C)cccc1C1CN=NC12Cc1ccc(C)c(C)c1C2=O` (stereo not drawn), with 0%.
`CCCCCCCCCCC(=O)CC(=O)c1c(O)cccc1O`: the growth inhibition is -11%.
For `CCCCCCNC(=S)N/N=C(\C)c1ccccn1`, the growth inhibition is 86% (active).
Same read-out and setting: then `Oc1ccc(N=Nc2ccc(Cl)cc2)cc1O`, with -8%.
On the same count and under the same terms, then `CCO/C=C1\N=C(C(O)(c2ccc(Cl)cc2)c2ccc(Cl)cc2)OC1=O`, with 1%.
The same measure, in the same setting: then `Clc1ccc(CN2COc3c(ccc4cccnc34)C2)cc1`, with -2%; and `Cc1nc(C(N)=S)sc1/C(CC(=O)C(=O)Nc1cccc2ccc(O)cc12)=N\NC(=O)c1ccncc1`, with 16%; and `Nc1ncc(C(=O)c2ccccc2)cc1[N+](=O)[O-]`, with -44%.
Regarding `O=C1C2C3C=CC(C3)C2C(=O)C2C3C=CC(C3)C12` (stereo not drawn), the growth inhibition was 58%.
For `CCCCOC(=O)c1cnc[nH]c1=O`, the growth inhibition was 2%.
`N#CC(c1ccc(Cl)cc1)c1ccc([N+](=O)[O-])cc1` (stereo not drawn): the growth inhibition is -16%.
Still for that read-out and setting: then `CN(C)C(N)=NC#N`, with 22%; and `CCCCc1c(O)c(N=NC(=O)C[n+]2ccccc2)c2ccccc2c1O`, with -3%; and `CCOC(=O)C(=O)Nc1nc2c(s1)C(=O)c1ccccc1C2=O`, with 18%.
Still for that read-out and setting: then `COc1ccc(C(=O)Nc2ccccc2[N+](=O)[O-])cc1`, with -16%.
Still for that read-out and setting: then `COc1ccccc1NC(=O)/C(=C/n1c(=S)sc2ccccc21)C(C)=O`, with -19%.
For the compound `Cc1ccc(C)c(C(=O)/C=C/C(=O)O)c1`, the growth inhibition is 22%.

The values above are taken from PubChem BioAssay (NCI).
